Data: the supplement of paper PMC10723795
± gives the standard deviation of the averaged measurements.

Each compound was assayed on BJ5TA (assay: nucleolar normality score relative to DMSO (fraction of DMSO control); RPE1 is a non-cancer human cell line; higher = more normal nucleoli (less nucleolar stress)).
Method: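 Selected screen hits were validated in hTERT lines (BJ5TA, CHON-002, RPE1) and cancer lines (DLD1, HCT116). Cells were immunostained for nucleolin and UBF and the nucleolar normality score was measured per field of view, with 4 fields per drug. Scores are normalized to each cell line's own DMSO control. Dose and time are not stated for this panel.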

SMILES | nucleolar normality score
CC(C)n1nc(-c2ccc3oc(N)nc3c2)c2c(N)ncnc21 [Sapanisertib] | 0.418 ± 0.049
Cc1nc(-c2cn3c(n2)-c2ccc(-c4cnn(C(C)(C)C(N)=O)c4)cc2OCC3)n(C(C)C)n1 [Taselisib] | 0.347 ± 0.013
CCc1cnn2c(NCc3ccc[n+]([O-])c3)cc(N3CCCC[C@H]3CCO)nc12 [Dinaciclib] | 0.242 ± 0.0091
CN1CC[C@H](c2c(O)cc(O)c3c(=O)cc(-c4ccccc4Cl)oc23)[C@H](O)C1 [Flavopiridol] | 0.202 ± 0.03
Cc1cnc(CNC(=O)c2c(=O)c3ccc(N4CCCN(C)CC4)nc3n3c2sc2ccccc23)cn1 | 0.107 ± 0.0069
C=CCNC1=C2C[C@@H](C)C[C@H](OC)[C@H](O)[C@@H](C)/C=C(\C)[C@H](OC(N)=O)[C@@H](OC)/C=C\C=C(/C)C(=O)NC(=CC1=O)C2=O | 0.306 ± 0.0062
CN(C)CCNC(=O)c1cccn2c(=O)c3cc4ccccc4cc3nc12 | 0.0738 ± 0.013
CC(C)c1cc(C(=O)N2Cc3ccc(CN4CCN(C)CC4)cc3C2)c(O)cc1O [Onalespib] | 0.294 ± 0.019
CC(C)c1c2cc(-c3ccnc(NC4CCC(NC5CCOCC5)CC4)n3)ccc2nn1C (configuration not stated) | 0.317 ± 0.025
COC[C@H](NC(=O)c1cnc(C)s1)C(=O)N[C@@H](COC)C(=O)N[C@@H](Cc1ccccc1)C(=O)[C@@]1(C)CO1 [Oprozomib] | 0.449 ± 0.043
CC(C)C[C@H](NC(=O)[C@H](CCc1ccccc1)NC(=O)CN1CCOCC1)C(=O)N[C@@H](Cc1ccccc1)C(=O)N[C@@H](CC(C)C)C(=O)[C@@]1(C)CO1 [Carfilzomib] | 0.328 ± 0.027
COc1cccc2c1C(=O)c1c(O)c3c(c(O)c1C2=O)C[C@@](O)(C(=O)CO)C[C@@H]3O[C@H]1C[C@H](N)[C@H](O)[C@H](C)O1 [Doxorubicin] | 0.129 ± 0.025
